Data on four molecules can be found in PubChem BioAssay (EPA / NIEHS).

Experiment [1] has as its target Hepatocyte nuclear factor 3-beta (Homo sapiens) (UniProt Q9Y261). Nature of the experiment: ATG_FoxA2_CIS: Attagene CIS-FACTORIAL HepG2 Assay for human Forkhead box A2 (FOXA2) (AID 2282942). The settings on record: HepG2 cis-reporter transcription factor activity, 24 h; actives raise or lower the signal. Summed up: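 Endogenous transcription factor activity was read in HepG2 cells carrying transiently transfected cis-promoter reporter units. After 24 h dosing, reporter mRNA was quantified by RT-PCR and capillary electrophoresis, and values fitted bidirectionally versus DMSO.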

Experiment [2] addresses Heat shock factor protein 1 (Homo sapiens) (UniProt Q00613). Put plainly: ATG_HSE_CIS: Attagene CIS-FACTORIAL HepG2 Assay for human Heat Shock Transcription Factor 1 (HSE) (AID 2282953). The settings on record: HepG2 HSE cis-reporter, Attagene RNA transcription; actives raise or lower the signal. Summed up: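 HepG2 cells transfected with cis-promoter reporter units sensing endogenous transcription factor activity; reporter mRNA quantified 24 h post-dose by RT-PCR and capillary electrophoresis of 6-FAM-labelled products. Bidirectional fitting against DMSO.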

Experiment [3] is described as follows: ATG_RORE_CIS: Attagene CIS-FACTORIAL HepG2 Assay for human RAR-related Orphan Receptor Element (RORE) (AID 2282959). The conditions noted are these: HepG2 Attagene cis-factorial RORE reporter, mRNA; actives raise or lower the signal. An outline of the steps:
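Cells were HepG2 carrying transfected cis-regulated reporter constructs, dosed for 24 hours. Total RNA was reverse-transcribed and reporter cDNA amplified, fluorescently labeled and sized by capillary electrophoresis. Activity was fitted bidirectionally relative to DMSO.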

Experiment [4] in a line: ATG_Sox_CIS: Attagene CIS-FACTORIAL HepG2 Assay for human SRY-box transcription factor (SOX) (AID 2282960). The settings on record: HepG2 Attagene cis-factorial SOX reporter, mRNA; actives raise or lower the signal. Summed up: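 Transient MRTU transfection of HepG2; 24 h compound incubation; TriZol RNA, oligo(dT) RT, PCR, 6-FAM primer extension, HpaI cut, CE. Bidirectional fit, DMSO = baseline.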

Experiment [5] concerns the target Transcription factor Sp1 (Homo sapiens) (UniProt P08047). Put plainly: ATG_Sp1_CIS: Attagene CIS-FACTORIAL HepG2 Assay for human Specificity Protein 1 (Sp1) (AID 2282961). The settings on record: HepG2 Sp1 cis-reporter transcription, actives raise or lower the signal. An outline of the steps:
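Endogenous Sp1 activity was gauged in human liver HepG2 cells bearing transfected reporter units under a cis-regulating promoter. After 24 h dosing, reporter mRNA was quantified by RT-PCR with capillary electrophoresis, and activity fitted bidirectionally versus DMSO.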

A short description of experiment [6]: ATG_SREBP_CIS: Attagene CIS-FACTORIAL HepG2 Assay for human Sterol Regulatory Element Binding (SREBP) (AID 2282962). The conditions noted are these: HepG2 Attagene cis-factorial SREBP reporter, mRNA; actives raise or lower the signal. An outline of the steps:
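In this cis-format assay, HepG2 liver cells express reporters controlled by promoter elements responsive to native transcription factors. Exposure lasts 24 h; reporter mRNA fluorescence from capillary electrophoresis gives the signal, fitted bidirectionally against DMSO.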

Experiment [7] concerns the target Signal transducer and activator of transcription 3 (Homo sapiens) (UniProt P40763). Put plainly: ATG_STAT3_CIS: Attagene CIS-FACTORIAL HepG2 Assay for human Signal Transducer and Activator of Transcription 3 (STAT3) (AID 2282963). The conditions noted are these: HepG2, Attagene cis-factorial STAT3 reporter transcription; actives raise or lower the signal. Summed up:
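Readout: fluorescent reporter mRNA fragments resolved by capillary electrophoresis. Setup: HepG2 transfected with MRTUs reporting endogenous transcription-factor activity, dosed 24 h. Gain or loss of signal fitted bidirectionally against DMSO control.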

Experiment [8] can be described thus: ATG_TA_CIS: Attagene CIS-FACTORIAL HepG2 Assay for human TA Basal Promoter (AID 2282964). The conditions noted are these: HepG2 Attagene CIS-factorial TA basal promoter reporter; actives raise or lower the signal. An outline of the steps:
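HepG2 cells transiently transfected with multiple reporter units under cis promoter elements, reporting endogenous transcription factor activity; this endpoint tracks the TA basal promoter as background control. Reporter mRNA after 24 h dosing measured by RT-PCR/capillary electrophoresis; bidirectional fits versus DMSO.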

Experiment [9] can be described thus: ATG_TCF_b_cat_CIS: Attagene CIS-FACTORIAL HepG2 Assay for human T-Cell-Factor with beta-catenin (TCF/b-cat) (AID 2282965). The settings on record: HepG2 TCF/beta-catenin cis-reporter transcription, actives raise or lower the signal. Summed up:
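HepG2 cells transiently transfected with cis-promoter-driven multiplexed reporter units; reporter mRNA measured 24 h after dosing by RT-PCR, FAM labelling, HpaI digestion and capillary electrophoresis. Bidirectional fitting relative to DMSO baseline.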

Experiment [10] can be described thus: ATG_TAL_CIS: Attagene CIS-FACTORIAL HepG2 Assay for human TAL Basal Promoter (AID 2282966).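 Also: background control endpoint measuring basal TAL promoter reporter mRNA not a specific factor.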 The conditions noted are these: HepG2 Attagene cis-factorial TAL promoter reporter; actives raise or lower the signal. An outline of the steps:
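Human hepatoma HepG2 cells, transfected with promoter-regulated reporter units, were treated 24 h. Reporter transcript levels, measured through RT-PCR and capillary electrophoresis, were fitted for gain or loss relative to DMSO.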

Experiment [11] has as its target Transcriptional activator Myb (Homo sapiens) (UniProt P10242). Put plainly: ATG_Myb_CIS: Attagene CIS-FACTORIAL HepG2 Assay for human Myeloblastosis (Myb) Proto-Oncogene Transcription Factor (AID 2282986). The settings on record: HepG2 Attagene CIS-FACTORIAL Myb reporter transcription; actives raise or lower the signal. An outline of the steps:
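Steps: transfect HepG2 with cis-regulated reporter units; dose with chemical for 24 h; isolate RNA, reverse-transcribe, PCR-amplify and FAM-label reporter sequences; digest with HpaI; resolve by capillary electrophoresis. Activity fitted in both directions relative to DMSO.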

Experiment [12] deals with Nuclear respiratory factor 1 (Homo sapiens) (UniProt Q16656). Put plainly: ATG_NRF1_CIS: Attagene CIS-FACTORIAL HepG2 Assay for human Nuclear Respiratory Factor 1 (NRF1) Orphan Gene (AID 2282987). The conditions noted are these: HepG2 NRF1 cis-element reporter, Attagene multiplex; actives raise or lower the signal. Summed up:
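Fluorescence intensity of labelled reporter cDNA fragments, resolved by capillary electrophoresis, served as readout for NRF1 cis-element activity. Transiently transfected HepG2 cells were dosed for 24 hours; activity in either direction was fitted against DMSO negative control.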

Experiment [13] in a line: ATG_NFI_CIS: Attagene CIS-FACTORIAL HepG2 Assay for human Nuclear Factor I (NFI) (AID 2282989). The settings on record: HepG2 cis-regulatory reporter, NFI response element transcription; actives raise or lower the signal. An outline of the steps:
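Endogenous TF activity in HepG2 cells transiently transfected with cis-element-driven multiplexed reporter units, read 24 h after dosing. Reporter mRNA quantified by RT-PCR, 6-FAM labelling, HpaI digestion and capillary electrophoresis; bidirectional fit versus DMSO.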

For experiment [14], the target named is Myc proto-oncogene protein (Homo sapiens) (UniProt P01106). Nature of the experiment: ATG_Myc_CIS: Attagene CIS-FACTORIAL HepG2 Assay for human Myelocytomatosis (Myc) Proto-Oncogene Transcription Factor (AID 2282990). The conditions noted are these: HepG2, Attagene cis-reporter transcription factor activity; actives raise or lower the signal. An outline of the steps:
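Transiently transfected HepG2 cells bearing cis-promoter reporter units for endogenous transcription factors; 24 h exposure. Reporter mRNA measured by RT-PCR, 6-FAM primer extension, HpaI cut and capillary electrophoresis; bidirectional fit relative to DMSO.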

Experiment [15] can be described thus: ATG_NRF2_ARE_CIS: Attagene CIS-FACTORIAL HepG2 Assay for human Nuclear Factor Erythroid 2 Related Factor 2 (NFR2) response to Antioxidant Response Elements (ARE) (AID 2282992). The conditions noted are these: HepG2 Attagene ARE/NRF2 reporter, transcription factor activity; actives raise or lower the signal. An outline of the steps:
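Using transiently transfected HepG2 cells exposed for 24 h, reporter mRNA levels were determined by RT-PCR with fluorescent primer extension and capillary electrophoresis, analysed for gain or loss of signal against DMSO.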

The nature of experiment [16]: ATG_Oct_MLP_CIS: Attagene CIS-FACTORIAL HepG2 Assay for human Octamer-Binding Transcription Factor (Oct) (AID 2282993). The settings on record: HepG2 Attagene cis-factorial Oct reporter, mRNA; actives raise or lower the signal. Summed up:
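HepG2 cells transiently transfected with cis-element-driven reporter transcription units (endogenous TF activity); 24 h compound exposure. Reporter mRNA quantified by RT-PCR, 6-FAM labelling, HpaI digestion and capillary electrophoresis; bidirectional fit versus DMSO baseline.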

In experiment [17] the target is Cellular tumor antigen p53 (Homo sapiens) (UniProt P04637). Nature of the experiment: ATG_p53_CIS: Attagene CIS-FACTORIAL HepG2 Assay for human p53 Transcription Factor (AID 2282994). The settings on record: HepG2 p53 cis-element reporter, Attagene mRNA; actives raise or lower the signal. Summed up:
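In HepG2 cells, reporter transcription units under cis-regulatory promoters were transiently introduced. Following 24 h treatment, RNA was processed to labelled, digested cDNA fragments read by capillary electrophoresis; fitting was bidirectional versus DMSO.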

For experiment [18], the target named is Nuclear receptor subfamily 1 group I member 2 (Homo sapiens) (UniProt O75469). Put plainly: ATG_PXR_TRANS: Attagene TRANS-FACTORIAL HepG2 Assay for human Pregnane X Receptor (PXR) (AID 2283008; active = hit-call score of the fitted dose curve at least 0.9, where 1 is the maximum). An outline of the steps: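 Multiplexed TRANS reporter panel in HepG2; this component tracks PXR-Gal4-driven reporter mRNA after 24 h dosing, measured by RT-PCR with capillary electrophoresis fluorescence, fitted against DMSO.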

Experiment [19] can be described thus: ATG_XTT_Cytotoxicity: Cytotoxicity Assessment in the Attagene TRANS-FACTORIAL HepG2 Assay (AID 2283584; active = hit-call score of the fitted dose curve at least 0.9, where 1 is the maximum). Summed up: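 24 h chemical exposure of reporter-transfected HepG2; XTT signal loss vs DMSO indicates cytotoxicity.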
Experiment [20] can be described thus: ATG_VDRE_CIS: Attagene CIS-FACTORIAL HepG2 Assay for human Vitamin D Receptor Element (VDRE) (AID 2282968). The conditions noted are these: HepG2 VDRE cis-reporter transcription, actives raise or lower the signal. Summed up:
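Transient MRTU transfection of HepG2, 24 h compound exposure. Readout: reporter transcripts via RT-PCR and capillary electrophoresis, fluorescence. Bidirectional fit vs DMSO.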

SMILES strings stand for the structures. Inconclusive results are not listed. The source made the active and inactive calls. The calls were made as follows, unless noted: active = hit-call score of the fitted dose curve at least 0.9, where 1 is the maximum; inactive = score below 0.9.

Usually AC50 stands for the concentration at which the activity in the assay is half-maximal.

Hepatocyte nuclear factor 3-beta (Homo sapiens), sequence (Q9Y261 whole entry, looked up): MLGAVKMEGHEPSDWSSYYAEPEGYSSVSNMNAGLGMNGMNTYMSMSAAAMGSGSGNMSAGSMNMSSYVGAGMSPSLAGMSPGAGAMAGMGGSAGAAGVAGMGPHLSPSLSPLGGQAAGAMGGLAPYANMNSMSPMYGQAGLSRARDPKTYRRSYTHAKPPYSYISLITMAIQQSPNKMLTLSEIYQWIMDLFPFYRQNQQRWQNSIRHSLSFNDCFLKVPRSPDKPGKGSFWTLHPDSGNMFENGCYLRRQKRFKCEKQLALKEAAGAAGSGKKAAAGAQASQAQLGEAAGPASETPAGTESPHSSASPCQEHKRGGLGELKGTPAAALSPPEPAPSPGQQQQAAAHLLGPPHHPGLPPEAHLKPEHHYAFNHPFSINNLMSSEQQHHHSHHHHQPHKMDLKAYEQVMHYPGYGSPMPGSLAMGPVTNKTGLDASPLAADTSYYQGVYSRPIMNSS
Heat shock factor protein 1 (Homo sapiens), sequence (Q00613 whole entry, looked up): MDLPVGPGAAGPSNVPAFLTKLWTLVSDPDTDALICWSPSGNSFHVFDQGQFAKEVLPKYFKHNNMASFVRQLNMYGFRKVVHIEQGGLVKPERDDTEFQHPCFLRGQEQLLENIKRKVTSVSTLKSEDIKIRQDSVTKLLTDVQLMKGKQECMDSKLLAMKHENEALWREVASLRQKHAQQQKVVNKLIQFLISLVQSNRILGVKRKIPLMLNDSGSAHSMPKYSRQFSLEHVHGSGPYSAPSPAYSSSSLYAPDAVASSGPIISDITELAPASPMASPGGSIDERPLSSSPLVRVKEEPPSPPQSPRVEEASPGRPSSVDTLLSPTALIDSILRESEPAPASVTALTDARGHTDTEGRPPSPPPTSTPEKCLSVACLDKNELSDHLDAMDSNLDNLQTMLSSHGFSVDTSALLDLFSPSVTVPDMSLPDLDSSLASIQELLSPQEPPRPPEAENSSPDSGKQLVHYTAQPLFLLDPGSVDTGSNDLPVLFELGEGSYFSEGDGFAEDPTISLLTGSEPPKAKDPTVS
Signal transducer and activator of transcription 3 (Homo sapiens), sequence (P40763 whole entry, looked up, the tested form may be a part): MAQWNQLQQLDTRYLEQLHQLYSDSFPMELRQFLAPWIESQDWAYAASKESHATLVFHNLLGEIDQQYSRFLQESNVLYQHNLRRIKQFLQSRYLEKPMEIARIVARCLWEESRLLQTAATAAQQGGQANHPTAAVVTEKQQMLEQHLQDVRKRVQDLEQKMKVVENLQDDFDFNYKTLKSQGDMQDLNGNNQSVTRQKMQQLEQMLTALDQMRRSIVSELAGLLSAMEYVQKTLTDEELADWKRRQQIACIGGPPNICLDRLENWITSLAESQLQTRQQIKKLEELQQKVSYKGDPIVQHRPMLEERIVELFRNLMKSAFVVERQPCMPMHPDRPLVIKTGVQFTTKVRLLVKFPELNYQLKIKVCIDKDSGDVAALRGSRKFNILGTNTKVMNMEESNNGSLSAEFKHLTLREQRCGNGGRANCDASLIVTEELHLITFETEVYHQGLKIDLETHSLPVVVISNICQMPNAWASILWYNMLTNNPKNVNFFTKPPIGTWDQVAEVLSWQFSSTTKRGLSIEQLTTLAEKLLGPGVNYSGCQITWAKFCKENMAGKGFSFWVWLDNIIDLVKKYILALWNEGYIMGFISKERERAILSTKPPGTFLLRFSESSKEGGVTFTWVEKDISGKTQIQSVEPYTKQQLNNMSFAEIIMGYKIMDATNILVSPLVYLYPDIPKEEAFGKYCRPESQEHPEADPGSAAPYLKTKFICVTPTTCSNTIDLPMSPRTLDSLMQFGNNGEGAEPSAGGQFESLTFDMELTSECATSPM
Nuclear respiratory factor 1 (Homo sapiens), sequence (Q16656 whole entry, looked up, the tested form may be a part): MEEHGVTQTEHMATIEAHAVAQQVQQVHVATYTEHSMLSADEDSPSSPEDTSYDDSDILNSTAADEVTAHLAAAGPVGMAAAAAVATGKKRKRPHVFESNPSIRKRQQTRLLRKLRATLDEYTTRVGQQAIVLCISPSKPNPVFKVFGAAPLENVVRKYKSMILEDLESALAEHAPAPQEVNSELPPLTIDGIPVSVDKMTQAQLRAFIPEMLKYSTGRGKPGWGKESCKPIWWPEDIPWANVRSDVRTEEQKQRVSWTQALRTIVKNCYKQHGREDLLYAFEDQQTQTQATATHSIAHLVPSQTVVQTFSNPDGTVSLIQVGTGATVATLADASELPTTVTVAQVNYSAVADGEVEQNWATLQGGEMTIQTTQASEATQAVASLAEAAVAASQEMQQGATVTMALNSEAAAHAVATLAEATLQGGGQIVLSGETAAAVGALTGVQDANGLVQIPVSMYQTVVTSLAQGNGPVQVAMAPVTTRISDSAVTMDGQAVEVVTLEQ
Myc proto-oncogene protein (Homo sapiens), sequence (P01106 whole entry, looked up): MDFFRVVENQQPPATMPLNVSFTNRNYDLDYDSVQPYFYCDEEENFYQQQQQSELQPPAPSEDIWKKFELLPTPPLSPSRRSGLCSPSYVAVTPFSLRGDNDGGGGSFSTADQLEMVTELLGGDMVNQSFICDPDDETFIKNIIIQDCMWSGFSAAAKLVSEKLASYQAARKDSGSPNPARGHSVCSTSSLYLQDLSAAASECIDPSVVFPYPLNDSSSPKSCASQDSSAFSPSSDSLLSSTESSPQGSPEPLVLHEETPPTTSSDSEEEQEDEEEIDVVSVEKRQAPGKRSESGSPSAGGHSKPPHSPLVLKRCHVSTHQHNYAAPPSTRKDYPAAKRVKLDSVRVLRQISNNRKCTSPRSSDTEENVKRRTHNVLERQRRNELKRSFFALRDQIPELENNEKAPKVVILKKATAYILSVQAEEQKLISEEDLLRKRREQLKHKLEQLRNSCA
Transcriptional activator Myb (Homo sapiens), sequence (P10242 whole entry, looked up): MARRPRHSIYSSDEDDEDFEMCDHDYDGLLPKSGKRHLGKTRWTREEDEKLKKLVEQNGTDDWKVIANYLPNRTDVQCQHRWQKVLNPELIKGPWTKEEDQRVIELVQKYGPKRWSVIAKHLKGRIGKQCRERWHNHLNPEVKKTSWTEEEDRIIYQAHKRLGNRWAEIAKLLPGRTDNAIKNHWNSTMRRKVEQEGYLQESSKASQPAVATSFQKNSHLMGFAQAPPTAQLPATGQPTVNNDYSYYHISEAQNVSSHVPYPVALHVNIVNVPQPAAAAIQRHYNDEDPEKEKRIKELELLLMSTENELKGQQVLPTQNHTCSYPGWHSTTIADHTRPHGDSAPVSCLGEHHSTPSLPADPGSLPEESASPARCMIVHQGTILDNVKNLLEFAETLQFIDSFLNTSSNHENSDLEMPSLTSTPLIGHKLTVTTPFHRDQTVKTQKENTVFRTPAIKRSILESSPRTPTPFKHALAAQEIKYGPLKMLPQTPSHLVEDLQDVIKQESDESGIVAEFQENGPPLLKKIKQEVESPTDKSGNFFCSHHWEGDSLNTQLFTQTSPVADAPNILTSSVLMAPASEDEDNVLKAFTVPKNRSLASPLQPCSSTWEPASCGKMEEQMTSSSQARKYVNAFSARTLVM
Transcription factor Sp1 (Homo sapiens), sequence (P08047 whole entry, looked up): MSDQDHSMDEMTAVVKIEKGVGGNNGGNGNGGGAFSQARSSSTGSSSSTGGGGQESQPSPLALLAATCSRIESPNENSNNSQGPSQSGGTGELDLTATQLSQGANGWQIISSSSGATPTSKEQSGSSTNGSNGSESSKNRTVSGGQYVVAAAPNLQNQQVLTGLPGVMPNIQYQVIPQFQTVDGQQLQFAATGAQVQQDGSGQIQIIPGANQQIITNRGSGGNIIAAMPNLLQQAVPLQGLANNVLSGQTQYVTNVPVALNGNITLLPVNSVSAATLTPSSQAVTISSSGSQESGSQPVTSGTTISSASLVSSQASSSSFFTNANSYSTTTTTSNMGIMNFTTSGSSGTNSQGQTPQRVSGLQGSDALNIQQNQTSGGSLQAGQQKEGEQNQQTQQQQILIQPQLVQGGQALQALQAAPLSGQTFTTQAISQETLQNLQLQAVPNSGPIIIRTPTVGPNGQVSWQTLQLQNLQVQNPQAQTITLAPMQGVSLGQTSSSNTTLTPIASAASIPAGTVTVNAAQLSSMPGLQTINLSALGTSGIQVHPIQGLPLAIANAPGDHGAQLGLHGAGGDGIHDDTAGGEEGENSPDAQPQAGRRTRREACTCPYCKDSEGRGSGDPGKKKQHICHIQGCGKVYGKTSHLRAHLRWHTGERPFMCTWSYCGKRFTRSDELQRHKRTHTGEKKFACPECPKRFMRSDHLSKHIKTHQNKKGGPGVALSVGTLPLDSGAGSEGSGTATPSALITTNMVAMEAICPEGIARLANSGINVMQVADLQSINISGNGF
Nuclear receptor subfamily 1 group I member 2 (Homo sapiens), sequence (O75469 whole entry, looked up, the tested form may be a part): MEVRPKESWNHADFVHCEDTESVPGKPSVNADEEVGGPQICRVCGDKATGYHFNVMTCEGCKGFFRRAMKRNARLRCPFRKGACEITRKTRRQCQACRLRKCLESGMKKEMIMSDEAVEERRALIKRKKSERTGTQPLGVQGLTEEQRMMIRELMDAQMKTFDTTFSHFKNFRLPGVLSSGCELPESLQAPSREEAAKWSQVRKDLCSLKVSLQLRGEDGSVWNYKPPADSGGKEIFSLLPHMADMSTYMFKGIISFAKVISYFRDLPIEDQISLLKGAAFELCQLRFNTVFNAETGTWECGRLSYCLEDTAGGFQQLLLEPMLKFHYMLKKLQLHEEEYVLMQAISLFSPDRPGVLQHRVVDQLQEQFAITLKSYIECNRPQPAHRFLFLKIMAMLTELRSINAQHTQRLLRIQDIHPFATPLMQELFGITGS
Cellular tumor antigen p53 (Homo sapiens), sequence (P04637 whole entry, looked up, the tested form may be a part): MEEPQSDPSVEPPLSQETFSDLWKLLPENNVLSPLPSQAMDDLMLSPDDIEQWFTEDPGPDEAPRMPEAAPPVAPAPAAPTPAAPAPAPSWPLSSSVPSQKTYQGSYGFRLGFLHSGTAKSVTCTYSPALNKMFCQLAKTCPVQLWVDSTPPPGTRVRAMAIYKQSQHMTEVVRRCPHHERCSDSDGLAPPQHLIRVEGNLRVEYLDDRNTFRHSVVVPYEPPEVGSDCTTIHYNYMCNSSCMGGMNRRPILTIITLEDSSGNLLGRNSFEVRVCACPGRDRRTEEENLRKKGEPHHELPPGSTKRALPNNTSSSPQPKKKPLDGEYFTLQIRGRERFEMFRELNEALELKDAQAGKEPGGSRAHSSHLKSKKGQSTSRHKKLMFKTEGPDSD

On to `CCC(C)C1N=C(C)C(C)S1` (stereo unspecified), for which the molecule was classed as inactive in experiment [1], in experiment [2], in experiment [3], in experiment [4], in experiment [5] and in experiment [6]. The result in experiment [7], in experiment [8], in experiment [9], in [10], in [11] and in experiment [12] was inactive. In addition, the call in experiment [13], in experiment [14], in experiment [15], in experiment [16], in experiment [17] and in experiment [19] was inactive. Moreover, the AC50 in experiment [18] was 4.45 µM (active).

With `Cc1ccnc(N)c1`, the outcome in experiment [1], in experiment [2], in [3], in [4], in experiment [5] and in [6] was inactive. The molecule was called inactive in [7], in [8], in experiment [9], in [10], in [11] and in experiment [12]. Besides, the outcome in experiment [13], in experiment [14], in experiment [16], in [17], in [18] and in [19] was inactive. Further, the AC50 in experiment [15] is 66.8 µM (active).

Regarding `CCCCCCC1CCCC(=O)O1` (stereo unspecified), the molecule was classed as inactive in [1], in [2], in experiment [4], in experiment [5], in experiment [6] and in experiment [7]. Also, the call in experiment [8], in experiment [9], in [10], in experiment [20], in experiment [11] and in experiment [12] was inactive. Moreover, the molecule was classed as inactive in experiment [13], in [14], in experiment [16], in experiment [17], in experiment [18] and in experiment [19]. Also, the concentration at half-maximal activity (AC50) in [3] was 19.8 µM (active); in experiment [15], 139 µM (active).

In the case of `Cc1cc(O)cc(C)c1Cl`, the molecule was classed as inactive in experiment [1], in experiment [2], in experiment [3], in experiment [4], in experiment [6] and in [7]. Also, the result in experiment [8], in [9], in [10], in experiment [11], in experiment [12] and in [13] was inactive. For the same molecule, the molecule was called inactive in experiment [14], in experiment [18] and in experiment [19]. For the same molecule, the AC50 was 109 µM (active) in experiment [5], 22.5 µM (active) in experiment [15] and 100 µM (active) in [16].
